# Reference: ChEMBL document CHEMBL5606460, “ASAP - DENV-2 NS2B-NS3 protease fluorescence single point” (2024)
# Screen size: about 2,000 compounds; about 110 (5.5%) showed an effect of 50% or more. The entries come from a sample that favours strong results as a whole. Residues, ends and D or L forms follow the SMILES beside them. *: point of attachment. pNA = O=[N+]([O-])c1ccc(N*)cc1; Boc = CC(C)(C)OC(=O)*
# Target: Genome polyprotein (dengue virus type 2) (UniProt P29990)
# [1] = Thailand/16681/1984, Concentration 25.0 uM, Number of replicates 1.0
compound,measurement,setting,value
CC(C)Nc1nc2cc(NCc3cccc(C(N)=O)c3)ccc2[nH]1,inhibition,"Thailand/16681/1984, Concentration 49.5 uM, Number of replicates 2.0, Standard deviation 0.023235641877752903 %",-0.517%
same,inhibition,"Thailand/16681/1984, Concentration 99.01 uM, Number of replicates 2.0, Standard deviation 0.06423980503181957 %",1.24%
same,inhibition,"Thailand/16681/1984, Concentration 198.0 uM, Number of replicates 2.0, Standard deviation 0.8255495407458023 %",3.31%
CSCC[C@H](NC(=O)OC(C)(C)C)C(=O)N1CCC[C@H]1C(=O)Nc1ccc([N+](=O)[O-])cc1 (Boc-Met-Pro-pNA),inhibition,"Thailand/16681/1984, Concentration 49.5 uM, Number of replicates 2.0, Standard deviation 0.6934296230825803 %",10.3%
same,inhibition,"Thailand/16681/1984, Concentration 99.01 uM, Number of replicates 2.0, Standard deviation 0.4989876662884813 %",17.1%
same,inhibition,"Thailand/16681/1984, Concentration 198.0 uM, Number of replicates 2.0, Standard deviation 0.32485037523299065 %",29.3%
CNC(=O)C1CCC(Nc2nc(Cl)cc3c(F)cccc23)CC1 (stereo unspecified),inhibition,"Thailand/16681/1984, Concentration 49.95 uM, Number of replicates 2.0, Standard deviation 5.365912193998162 %",-9.93%
C[C@@H](NC(=O)C1CCN(c2ccc(C=O)cc2)CC1)c1ccc2ccccc2c1,inhibition,[1],1.94%
Cc1nn(C)nc1-c1nn(C)cc1NC(=O)c1ccccc1C(F)(F)F,inhibition,"Thailand/16681/1984, Concentration 49.5 uM, Number of replicates 2.0, Standard deviation 2.7709187614774393 %",-3.06%
same,inhibition,"Thailand/16681/1984, Concentration 99.01 uM, Number of replicates 2.0, Standard deviation 2.812620033505876 %",-2.31%
same,inhibition,"Thailand/16681/1984, Concentration 198.0 uM, Number of replicates 2.0, Standard deviation 2.009504923047635 %",-2.5%
O=Cc1ccc(N2CCC(C(=O)N3CCCCC[C@H]3c3ccco3)CC2)cc1,inhibition,[1],13.4%
Cn1oc(C(=O)Nc2cc(Cl)cc(C(=O)NC(C)(C)CO)c2)cc1=O,inhibition,"Thailand/16681/1984, Concentration 49.5 uM, Number of replicates 2.0, Standard deviation 0.8141956117621647 %",-0.341%
same,inhibition,"Thailand/16681/1984, Concentration 99.01 uM, Number of replicates 2.0, Standard deviation 1.5201786631370027 %",0.297%
same,inhibition,"Thailand/16681/1984, Concentration 198.0 uM, Number of replicates 2.0, Standard deviation 2.6564108106217375 %",1.39%
C[C@@H](O)CNC(=O)c1cc(Cl)ccc1NS(=O)(=O)c1ccc(Oc2ccccc2Cl)cc1,inhibition,"Thailand/16681/1984, Concentration 49.5 uM, Number of replicates 2.0, Standard deviation 1.4145601780552486 %",30.4%
same,inhibition,"Thailand/16681/1984, Concentration 99.01 uM, Number of replicates 2.0, Standard deviation 0.06674442365142796 %",75.7%
same,inhibition,"Thailand/16681/1984, Concentration 198.0 uM, Number of replicates 2.0, Standard deviation 0.019135343573522066 %",67%
O=Cc1ccc(N2CCC(C(=O)Nc3ncc(C(F)(F)F)cc3Cl)CC2)cc1,inhibition,[1],11.8%
Cc1cc(N)cc(CNC(=O)Cc2cccc3c(CO)cc(C)nc23)c1,inhibition,"Thailand/16681/1984, Concentration 49.95 uM, Number of replicates 2.0, Standard deviation 0.21775017554498763 %",39.7%
same,inhibition,"Thailand/16681/1984, Concentration 99.9 uM, Number of replicates 2.0, Standard deviation 1.7887257377938661 %",61.7%
Cc1cc(CO)c2cccc(Cc3cccc(C(=O)NCc4ccc(C(N)=O)cc4)c3)c2n1,inhibition,"Thailand/16681/1984, Concentration 49.95 uM, Number of replicates 2.0, Standard deviation 1.5788782649320652 %",-6.46%
same,inhibition,"Thailand/16681/1984, Concentration 99.9 uM, Number of replicates 2.0, Standard deviation 2.3363374645660926 %",-3.45%
Cc1cc(CO)c2cccc(Cc3cccc(C(=O)NCCc4ncc[nH]4)c3)c2n1,inhibition,"Thailand/16681/1984, Concentration 49.95 uM, Number of replicates 2.0, Standard deviation 2.0725920117726813 %",-4.03%
same,inhibition,"Thailand/16681/1984, Concentration 99.9 uM, Number of replicates 2.0, Standard deviation 0.8997522707097182 %",1.59%
Cc1cc(N)cc(CNc2cccc3c(CO)cc(C)nc23)c1,inhibition,"Thailand/16681/1984, Concentration 49.95 uM, Number of replicates 2.0, Standard deviation 2.268676515546947 %",34.9%
same,inhibition,"Thailand/16681/1984, Concentration 99.9 uM, Number of replicates 2.0, Standard deviation 1.0884002159453274 %",63.5%
Cc1cc(N)cc(CNC(=O)c2cccc(Cc3cccc4c(CO)cc(C)nc34)c2)c1,inhibition,"Thailand/16681/1984, Concentration 49.95 uM, Number of replicates 2.0, Standard deviation 0.2659014326821377 %",29.9%
same,inhibition,"Thailand/16681/1984, Concentration 99.9 uM, Number of replicates 2.0, Standard deviation 1.3431613936290656 %",54.9%
Cc1cc(CO)c2cccc(CC(=O)NCCc3ncc[nH]3)c2n1,inhibition,"Thailand/16681/1984, Concentration 49.95 uM, Number of replicates 2.0, Standard deviation 0.7345959673097169 %",39.1%
same,inhibition,"Thailand/16681/1984, Concentration 99.9 uM, Number of replicates 2.0, Standard deviation 0.015925439590932376 %",77.7%
Cc1cc(CO)c2cccc(Cc3cccc(C(=O)NCc4c(C)noc4C)c3)c2n1,inhibition,"Thailand/16681/1984, Concentration 49.95 uM, Number of replicates 2.0, Standard deviation 0.7006856245222158 %",1.58%
same,inhibition,"Thailand/16681/1984, Concentration 99.9 uM, Number of replicates 2.0, Standard deviation 0.008623919554905093 %",5.27%
Cc1cc(CO)c2cccc(NCc3ccc(C(N)=O)cc3)c2n1,inhibition,"Thailand/16681/1984, Concentration 49.95 uM, Number of replicates 2.0, Standard deviation 1.5291755401543807 %",1.6%
same,inhibition,"Thailand/16681/1984, Concentration 99.9 uM, Number of replicates 2.0, Standard deviation 0.4954793626184345 %",6.67%
Cc1cc(CO)c2cccc(CC(=O)NCc3ccc(C(N)=O)cc3)c2n1,inhibition,"Thailand/16681/1984, Concentration 49.95 uM, Number of replicates 2.0, Standard deviation 0.824600056542549 %",-4.43%
same,inhibition,"Thailand/16681/1984, Concentration 99.9 uM, Number of replicates 2.0, Standard deviation 0.5940444883081935 %",2.19%
Cc1cc(CO)c2cccc(Cc3ccccc3C(=O)NCCc3ncc[nH]3)c2n1,inhibition,"Thailand/16681/1984, Concentration 49.95 uM, Number of replicates 2.0, Standard deviation 0.3032711887954129 %",14.1%
same,inhibition,"Thailand/16681/1984, Concentration 99.9 uM, Number of replicates 2.0, Standard deviation 0.18110062477906652 %",34.2%
Cc1cc(CO)c2cccc(CC(=O)NCC(N)=O)c2n1,inhibition,"Thailand/16681/1984, Concentration 49.95 uM, Number of replicates 2.0, Standard deviation 1.3653333333441007 %",-7.85%
same,inhibition,"Thailand/16681/1984, Concentration 99.9 uM, Number of replicates 2.0, Standard deviation 0.5261932884148693 %",-6.61%
Cc1cc(CO)c2cccc(NCc3ccc(S(N)(=O)=O)cc3)c2n1,inhibition,"Thailand/16681/1984, Concentration 49.95 uM, Number of replicates 2.0, Standard deviation 1.2377055953825635 %",8.26%
same,inhibition,"Thailand/16681/1984, Concentration 99.9 uM, Number of replicates 2.0, Standard deviation 1.691711110367126 %",17.2%
CSCC[C@H](NC(=O)OC(C)(C)C)C(=O)N1CCC[C@H]1C(=O)Nc1ccc(CN)cc1,inhibition,"Thailand/16681/1984, Concentration 49.5 uM, Number of replicates 2.0, Standard deviation 0.5873455681071067 %",0.345%
same,inhibition,"Thailand/16681/1984, Concentration 99.01 uM, Number of replicates 2.0, Standard deviation 0.9875045381203101 %",1.56%
same,inhibition,"Thailand/16681/1984, Concentration 198.0 uM, Number of replicates 2.0, Standard deviation 0.49996007837732465 %",2.5%
